Only some compounds are listed: those with a hit (about 19% of all), similar ones and a draw of the others.
DT40 TDP1 no CPT: qHTS for Inhibitors of human tyrosyl-DNA phosphodiesterase 1 (TDP1): qHTS in cells in absence of CPT. DT40 Tdp1-/- hTDP1 cells, no CPT, ATP luminescence, 48 h. Potency, µM (titrated, usually from 46.2 µM), actives largely listed as inhibitors. 420,000 tested, 15% active; note: nearly all actives have a fitted effect of over 55% in size
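Luminescent ATP content (CellTiter-Glo) served as the growth readout. Knockout chicken DT40 cells expressing human TDP1 were exposed to compounds without camptothecin for a minimum 48 hr at 37 °C.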
HT1080NT lethal: kills 2HG-producing HT-1080-NT fibrosarcoma cells; Potency, µM (titrated, usually from 46.1 µM), most hits filed as cytotoxic; AID 686970; HT-1080-NT fibrosarcoma viability, CellTiter-Glo ATP luminescence, 48 h; 360,000 tested, 1.6% active;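 note: NT is the 2HG producing partner of a matched IDH1 knockdown line; nearly all actives have a fitted effect of over 55% in size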
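Viability of the 2HG-overproducing fibrosarcoma line after 48 hours of compound exposure at 37 degrees C was determined by luminescence with CellTiter-Glo, and concentration-effect curves were then fitted and categorized.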
ELG1 repair inh: blocks ELG1-dependent DNA repair in HEK293T cells | 330,000 tested, 2.3% active | AID 504467 | Potency, µM (top dose mostly 46.1 µM), usual class: inhibitors | HEK293T ELG1-luciferase reporter, luminescence, 16 h; DNA damage induced by 5-fluorouridine; note: nearly all actives have a fitted effect of over 55% in size
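Reporter activity after DNA damage by 5-fluorouridine is monitored. Compound-treated cells incubate 16 hr at 37 °C, then ONE-Glo is added for 30 min before luminescence reading.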
HT1080 IDH1KD tx: kills HT-1080 cells with IDH1 knockdown; HT-1080 IDH1 knockdown viability, ATP luminescence, 48 h; 360,000 tested, 2% active; Potency, µM (titrated, usually from 46.1 µM), usual class: cytotoxic
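After a 2 h attachment period, IDH1KD HT-1080 cells took pin-transferred compound for 48 h at 37 °C; ATP-based luminescence after 10 min room-temperature reagent incubation reported viability.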
IL1B secr inh: blocks inflammasome-driven IL-1 beta release; THP-1 LPS/ATP IL-1B secretion, AlphaLISA, 16 h; active compounds read low; 360,000 tested, 4.7% active; activity change, % at 57.5 µM; in the data active = activity change below about -50%; inconclusive = mostly about -30% to -49%
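Secreted IL-1B measured by AlphaLISA bead assay after 16 h compound exposure of THP-1 cells; compounds (final up to 57.5 uM) added 1 h before LPS (250 ng/mL) and ATP (1.25 mM) stimulation; lower signal means less secretion.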
DT40 TDP1 CPT: growth inhibition of DT40 Tdp1-/-;hTDP1 cells with camptothecin (screen for TDP1 inhibitors) | 420,000 tested, 12% active | chicken DT40 Tdp1-/-;hTDP1 cells + 20 nM CPT, ATP luminescence, 48 h | Potency, µM (highest dose often 46.2 µM), most hits filed as inhibitors; note: nearly all actives have a fitted effect of over 55% in size
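Chicken DT40 Tdp1-/- cells complemented with human TDP1, 400 cells/well, exposed to compounds plus 20 nM camptothecin for at least 48 h at 37 C; viability read as ATP content by CellTiter-Glo luminescence.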
A number is an active result; i = inactive; ? = inconclusive; nt = no result shown; [ ] = dose if it differs, or a comment. Unless noted, calls come from the whole dose curve; as a rule, active = well fitted curve in the direction sought with a large enough effect; inconclusive = small, poorly fitted or top-dose-only effect, or another doubt; inactive = no such curve, though single readings can be large; an effect the other way counts as inactive or inconclusive.

SMILES	DT40 TDP1 no CPT	HT1080NT lethal	ELG1 repair inh	HT1080 IDH1KD tx	IL1B secr inh	DT40 TDP1 CPT
CCc1nnc2sc(-c3cc(-c4ccccc4)nc4ccccc34)nn12	?	i	i	i	i	35µM
CC(=O)N1CCc2cc(S(=O)(=O)NCCC(=O)N3CCN(Cc4ccccc4)CC3)ccc21	20.6µM	i	?	i	i	?
Cc1ccc(N2CCN(Cc3ccccc3)CC2=O)c(C)c1	i	i	i	i	i	i
COc1ccc(NC(=O)/C(Cl)=C(/Cl)S(=O)Cc2ccc(Cl)cc2)cn1 (stereo not drawn)	0.26µM	1.3µM	?	0.92µM	-102	0.13µM
CCCCc1ccc(NC(=O)CSC2=NN3CCCC(=O)N=C3S2)cc1	?	?	i	?	i	?
Cc1ccc(S(=O)(=O)N2C[C@H]3C(=O)C[C@@H](c4ccccc4)N(S(=O)(=O)c4ccccc4)[C@H]3C[C@H]2c2ccccc2)cc1	?	i	nt	i	i	i
Cc1cc(Cl)c(S(=O)(=O)N2CCN(c3ccccn3)CC2)cc1OCC(=O)NC1CCCCC1	20.6µM	?	20.6µM	i	?	?
CCCOc1ccc(CNC(=O)Cn2c(=O)oc3ccccc32)cc1	?	i	i	i	i	?
COCCn1c(SCC(=O)Nc2cc(Cl)ccc2OC)nc2c([nH]c3ccccc32)c1=O	i	nt	nt	nt	nt	i
Nc1cc(N)nc(SCC(=O)Nc2cc(S(=O)(=O)N3CCOCC3)ccc2Cl)n1	i	i	?	i	i	?
COCC(=O)Nc1ccc(N2CCOCC2)c(S(=O)(=O)Nc2ccccc2OC)c1	?	i	i	i	i	i
CCOCCn1c(CN(C)Cc2ccccc2)nc2c1c(=O)n(C)c(=O)n2C	23.1µM	i	?	i	i	?
COc1ccccc1NC(=O)CSc1nnc(C2CCCCC2)n1-c1ccccc1	12µM	i	?	i	i	21µM
COc1ccc(CNC(=O)c2cccc3c(-c4cccnc4)coc23)cc1OC	1.5µM	?	nt	?	i	1.2µM
O=C(O)C1CC=CCC1C(=O)Nc1ccc(S(=O)(=O)N2CCCc3ccccc32)cc1 (stereo not drawn)	?	?	i	5.6µM	i	i
O=C(NCCc1ccccc1)c1ccc2c(c1)N(Cc1ccc(F)cc1)C(=O)c1ccccc1S2	?	nt	nt	nt	nt	i
COc1ccc(NC(=O)CN(C)S(=O)(=O)c2ccc3c(c2)CCCN3C(C)=O)cc1Cl	21µM	nt	nt	nt	nt	?
CCCN1CCN(CCNC(=O)Nc2ccc(OC)c(OC)c2)CC1	i	nt	nt	nt	nt	?
CCN(CC)C(=O)COc1ccc(/C=N/NC(=O)c2cc(-c3ccccc3OC)nc3ccccc23)cc1OC	?	i	nt	i	nt	?
COc1ccc(CNC(=O)c2ccc3nc(C(C)C)oc3c2)cc1OC	?	nt	nt	nt	nt	23µM
Cc1ccc(C)c(CSc2cn(CC(=O)N3CCCCCC3)c3ccccc23)c1	i	nt	nt	nt	nt	i
Cc1ccc(/C(N)=N/OC(=O)N2CCOCC2)cc1	?	?	i	17.8µM	i	18.4µM
Cn1cc(CNCc2cn(C)nc2-c2ccc(C3CCCCC3)cc2)cn1	18µM	?	i	?	-71	?
COc1ccc(NC(=O)Cn2cnc3ccc(S(=O)(=O)N4CCC(C)CC4)cc3c2=O)cc1OC	?	nt	nt	nt	nt	25.9µM
COc1ccc(CCNC(=O)C(=O)NCC(c2cccs2)S(=O)(=O)c2ccc(F)cc2)cc1 (stereo not drawn)	23.1µM	nt	nt	nt	nt	?
SMILES	DT40 TDP1 no CPT	HT1080NT lethal	ELG1 repair inh	HT1080 IDH1KD tx	IL1B secr inh	DT40 TDP1 CPT
COCCn1c(SC(C)C(=O)NCC2CCCO2)nc2scc(-c3ccc(F)cc3)c2c1=O (stereo not drawn)	?	i	?	i	i	i
Cc1cccc(-c2ccc3ncnc(NCc4cccnc4)c3c2)c1	nt	nt	i	nt	nt	nt
CCn1cc(CCC(=O)NC2CCCC2)c2ccccc21	i	?	i	i	i	i
N#CCC(=O)N/N=C/c1c(-c2ccccc2)n(-c2ccccc2)c2ccccc12	21µM	i	?	i	i	?
Cc1ccc(OCCn2cc(C(=O)c3ccco3)c3ccccc32)cc1C	18.4µM	nt	nt	nt	nt	14.6µM
O=C(/C=C/c1ccccc1)NC(=S)NNC(=O)c1ccco1	20.6µM	i	?	i	i	?
O=C(OCc1cccc(Cl)c1)c1cc([N+](=O)[O-])ccc1N1CCOCC1	?	i	i	?	?	?
CSc1nc2ccc(Cl)cc2[nH]1	?	i	i	i	i	?
Cc1ccc(CN2CC(C(=O)N3CCN(S(=O)(=O)c4cc(C)ccc4C)CC3)CC2=O)cc1 (stereo not drawn)	?	i	i	i	i	?
CCOC(=O)[C@@H]1[C@H]2COc3cc(OC)ccc3[C@@H]2N2C(=O)N(c3ccc(OC)cc3)C(=O)[C@]12C	i	i	i	i	i	i
NC(c1csc(Nc2cnccn2)n1)c1ccccc1Cl (stereo not drawn)	?	i	nt	i	i	?
O=C(CSc1nnc(COc2ccccc2)n1Cc1ccco1)c1ccc(F)cc1	?	i	?	i	i	i
CC(=O)OCCCNc1cc(Sc2ccc(Cl)cc2)c2nonc2c1[N+](=O)[O-]	3.7µM	i	i	i	?	2.1µM
OC[C@@H]1CN(Cc2ccc3c(c2)OCO3)C[C@H](n2cnc3c(NC4CC4)ncnc32)O1	20.6µM	i	nt	i	i	?
O=C(NCc1cccs1)c1cccc2c(-c3cccnc3)coc12	i	i	nt	i	?	?
COc1cc2c(C#N)c(N3CCc4ccccc4C3)nc(N)c2c(N)n1	21µM	?	?	?	-54	21µM
OCCOCCN1CCN(C(=S)Nc2ccccc2)CC1	i	i	i	i	i	i
COc1ccc(N2C(=O)Cc3cc(OC)c(OC)cc3C2c2ccc(F)cc2)cc1 (stereo not drawn)	?	nt	nt	nt	nt	23µM
CC(c1ccco1)N(C(=O)c1ccc(Cl)c([N+](=O)[O-])c1)c1ccccn1 (stereo not drawn)	20.6µM	i	i	i	i	20.6µM
COc1ccc(NC(=O)COc2ccccc2Cl)cc1S(=O)(=O)N1CCCCC1	i	i	?	i	i	?
COc1ccccc1-c1nnc2sc(COc3ccccc3)nn12	i	i[9.24 µM]	?	i	i	i
O=C(CCCn1c(=S)[nH]c2ccc(Br)cc2c1=O)N1CCN(c2ccccn2)CC1	?	i	18.4µM	i	i	?
CCC(=O)N1CCc2cc(S(=O)(=O)Nc3ccccc3C)ccc21	?	i	i	i	i	i
COC(=O)Cn1cc(C(=O)c2ccco2)c2ccccc21	i	i	i	i	i	i
Cc1ccc(Nc2nc(N)nc(CCl)n2)c(C)c1	10.3µM	5.8µM	?	?	-88.7	6.51µM
c1ccc(-c2nnc3sc(-c4cc5ccccc5o4)nn23)cc1	?	i	i	?	i	16µM
